Screens: PubChem BioAssay, National Center for Advancing Translational Sciences (NCATS)
12-hLO inh = qHTS Assay for Inhibitors of 12-hLO (12-human lipoxygenase); Polyunsaturated fatty acid lipoxygenase ALOX12 (Homo sapiens), P18054; AID 1452, 2008; purified 12-hLO, xylenol orange hydroperoxide absorbance; hit rate 0.12% among 150,000; Potency, µM (highest dose often 57.1 µM), inactives show top-dose activity change, negative = inhibition, usual class: inhibitors; active means well fitted curve in the direction sought with a large enough effect; inconclusive means small, poorly fitted or top-dose-only effect, or another doubt; inactive means no such curve, though single readings can be large; an effect the other way counts as inactive or inconclusive; further: potency means the concentration at half of the fitted maximal effect; nearly all actives have a fitted effect of over 55% in size
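Xylenol orange chromogenic assay: hydroperoxide from 12hLO oxidises Fe(II), giving red-shifted Fe(III)-XO absorbance. Conditions: 150 nM enzyme, 40 uM arachidonic acid, 25 mM Hepes pH 7.0, 0.01% Triton X-100, 30 min, room temperature.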
PNC assembly inh = High Content Assay for Compounds that inhibit the Assembly of the Perinucleolar Compartment; PC3M PTB-GFP, PNC prevalence imaging, 16 h; stronger effect = lower value; activity change (PNC), negative = inhibition, % at 10 µM; hit rate 3.1% among 140,000;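 active means readout at or below -70, meaning at least 70% loss of cells showing the perinucleolar compartment, a nuclear body marking cancer cells; inconclusive means readout between -30 and a set limit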;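 further: plate controls were DMSO wells for no effect and camptothecin positive control wells for full effect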
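Compounds are pinned in duplicate onto adhered PC3M cells stably expressing GFP-tagged PTB and incubated 16 h at 37 C. Cells are then fixed, nuclei stained with Hoechst, and PNC-positive cells counted.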
ALDH1A1 inh = qHTS Assay for Inhibitors of Aldehyde Dehydrogenase 1 (ALDH1A1); Purified ALDH1A1, NADH fluorescence, propionaldehyde substrate; Potency, µM (highest dose often 75.3 µM), for the others: top-dose activity, negative = inhibition, actives largely listed as inhibitors; hit rate 7.3% among 220,000;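 further: potency means the concentration at half of the fitted maximal effect; plate controls were no enzyme wells and a reference inhibitor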
Target sequence (P00352 whole entry, looked up): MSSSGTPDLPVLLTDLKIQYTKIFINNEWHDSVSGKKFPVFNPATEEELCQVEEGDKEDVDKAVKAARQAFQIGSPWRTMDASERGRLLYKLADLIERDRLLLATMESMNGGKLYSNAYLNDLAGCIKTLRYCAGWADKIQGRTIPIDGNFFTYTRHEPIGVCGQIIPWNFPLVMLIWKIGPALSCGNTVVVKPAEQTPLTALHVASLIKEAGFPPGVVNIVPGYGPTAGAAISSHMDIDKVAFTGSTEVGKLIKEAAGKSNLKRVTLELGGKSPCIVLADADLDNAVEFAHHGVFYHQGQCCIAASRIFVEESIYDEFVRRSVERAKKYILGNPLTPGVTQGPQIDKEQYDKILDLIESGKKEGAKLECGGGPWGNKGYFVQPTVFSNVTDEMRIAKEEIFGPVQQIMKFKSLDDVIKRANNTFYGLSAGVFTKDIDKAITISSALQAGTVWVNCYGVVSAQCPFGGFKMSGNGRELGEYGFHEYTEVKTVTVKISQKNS
IMPase inh = qHTS Assay for Identifying the Cell-Membrane Permeable IMPase Inhibitors; Inositol monophosphatase 1 (Rattus norvegicus), P97697; CHO-M1 cells, IP1 accumulation, HTRF TR-FRET ratio; inhibition (IP1 accumulation), % at 46.1 µM; 120,000 tested, under 10 active; AID 901, 2007; active means well fitted curve in the direction sought with a large enough effect in the signal ratio, not every such curve was filed as active; inconclusive means small, poorly fitted or top-dose-only effect, or a change in a side signal; inactive means no such curve, though single readings can be large or run the other way; the % refers to the signal ratio;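 further: cells stimulated with carbachol in lithium chloride buffer; plate controls were DMSO basal wells for no effect and reference inhibitor wells for full effect; higher means more IMPase inhibition seen as more IP1 and lower FRET ratio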
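Elevated IP1 in lysates lowers TR-FRET signal (665/620 ratio and 620 channel reported). Cells were CHO-M1, given carbachol (50 uM as added) plus 50mM LiCl, pH 7.4, 30 min, 37C; compounds titrated up to 46 uM; AC50 by Hill equation.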
HPGD block = qHTS Assay for Inhibitors of HPGD (15-Hydroxyprostaglandin Dehydrogenase) | 15-hydroxyprostaglandin dehydrogenase [NAD(+)] (Homo sapiens), P15428 | purified HPGD, NADH fluorescence kinetic, PGE2 substrate | Potency, µM, for the others: at the top dose activity change, negative = inhibition, most hits filed as inhibitors | hit rate 4.3% among 150,000; further: potency means the concentration at half of the fitted maximal effect
Target sequence (P15428 whole entry, looked up): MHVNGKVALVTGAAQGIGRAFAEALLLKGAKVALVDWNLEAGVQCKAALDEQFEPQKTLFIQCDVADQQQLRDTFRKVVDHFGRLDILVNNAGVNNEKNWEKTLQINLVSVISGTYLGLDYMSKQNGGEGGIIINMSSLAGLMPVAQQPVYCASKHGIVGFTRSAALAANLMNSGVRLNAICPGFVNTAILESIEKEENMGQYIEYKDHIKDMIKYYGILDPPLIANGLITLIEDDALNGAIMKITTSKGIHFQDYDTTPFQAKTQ
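20 nM HPGD preincubated 15 min at room temperature with compound in 50 mM Tris-HCl pH 8, 0.01% Tween 20. Started with 1 mM NAD+ and 30 uM prostaglandin E2; NADH fluorescence (360/450 nm) read 5 times over 30-s intervals, last minus first.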
IMPase Li cell = qHTS Assay for Identifying the Cell-Membrane Permeable IMPase Inhibitors: Potentiation with Lithium; CHO-M1 cells, IP1 TR-FRET (IP-One), carbachol + lithium; hit rate 0.35% among 210,000; Potency, µM (titrated, usually from 59.4 µM), for inactives: top-dose activity, negative = IMPase inhibition, most hits filed as inhibitors; active means well fitted curve in the direction sought with a large enough effect; inconclusive means small, poorly fitted or top-dose-only effect, or another doubt; inactive means no such curve, though single readings can be large; an effect the other way counts as inactive or inconclusive;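 further: IP1 builds up when IMPase is blocked and the TR-FRET signal falls; potency means the concentration at half of the fitted maximal effect; plate controls were basal vehicle for no effect and high inhibitor control for full effect; nearly all actives have a fitted effect of over 50% in size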
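CHO cells stably expressing M1 receptor (2000/well, cultured 16–30 h) treated 30 min at 37C with compound plus low lithium. Cytosolic IP1 by TR-FRET (665/620 ratio and 620 channel) after 10 min lysis; AC50 by Hill fit.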
The depositor's hits bear a star; ! = not active in a repeat; [ ] = remark or other dose. Compounds with a hit are over-represented: about 11% of the library has one in this group of screens. Unless noted, the call rests on the fitted dose curve; in most records, active means well fitted inhibition curve with a large enough effect (not every such curve was filed as active); inconclusive means small, poorly fitted or top-dose-only effect, or another doubt; inactive means no such curve, though single readings can be large or run the other way. Unless noted, on the % scale 0 is the no-effect control and ±100 the full control effect.

How did O=C(Oc1ccccc1)N1CCC2(CCN(Cc3nccs3)CC2)CC1 do in these assays?
12-hLO inh: 3%; ALDH1A1 inh: -10%; HPGD block: -1%; IMPase Li cell: 24%

How did COc1cc(/C=C/[N+](=O)[O-])ccc1O do in these assays?
12-hLO inh: -20%; PNC assembly inh: -84*; ALDH1A1 inh: inconclusive; HPGD block: -24%; IMPase Li cell: 46%

Results for O=c1[nH]c(SCc2ccccc2Cl)nc2c1CCCC2 ?
12-hLO inh: -1%; PNC assembly inh: -24; ALDH1A1 inh: -13%; IMPase inh: 3; HPGD block: 2µM*; IMPase Li cell: 28%[38.3 µM]

What do the screens show for `C=CCOC(C)=O`?
12-hLO inh: -1%; ALDH1A1 inh: -1%; HPGD block: -8%; IMPase Li cell: 26%

How did Cc1cc(Cc2cc(C)c(N)cc2N)c(N)cc1N do in these assays?
12-hLO inh: 3%[11.4 µM]; ALDH1A1 inh: inconclusive; HPGD block: -19%; IMPase Li cell: 9%

Results for ClCCl ?
12-hLO inh: -2%; ALDH1A1 inh: inconclusive; HPGD block: -7%; IMPase Li cell: 4%

How did Cc1ccc(-c2nc3ccccc3c(=O)n2-c2cccc(O)c2)cc1 do in these assays?
ALDH1A1 inh: inconclusive; IMPase Li cell: 7%

How did C=CC[C@]1(O)CCC2C3CCC4=CCCCC4C3CCC21C (some centres not stated) do in these assays?
12-hLO inh: -4%[0.00818 µM]; ALDH1A1 inh: inconclusive; HPGD block: -10%; IMPase Li cell: -9%

How did CCc1ccc(-n2c(O)c(/C=N/N3CCCCC3c3cccnc3)c(=O)[nH]c2=O)cc1 (configuration not stated) do in these assays?
12-hLO inh: -2%; PNC assembly inh: -100*; ALDH1A1 inh: -14%; IMPase inh: -3; HPGD block: -16%; IMPase Li cell: 9%

Results for Cc1c(C(=O)c2ccc3ccccc3c2)c2cccc3c2n1[C@H](CN1CCOCC1)CO3 ?
12-hLO inh: -5%; ALDH1A1 inh: -14%; IMPase inh: 3; HPGD block: 4%; IMPase Li cell: 23%

How did CCOc1c(Cl)cc(CNCCc2c[nH]c3ccccc23)cc1OC do in these assays?
ALDH1A1 inh: 3.5µM*; IMPase Li cell: 16%

Results for Cc1ccc2c(c1)CC1(CN2C)C(=O)NC(=O)N(c2cc(C)ccc2C)C1=O (configuration not stated) ?
12-hLO inh: -15%; PNC assembly inh: -15; ALDH1A1 inh: 1.8µM*; IMPase inh: inconclusive; HPGD block: -16%; IMPase Li cell: -11%[38.3 µM]

How did Cc1nn(C2CCOC(C)(C)C2)c2c1C(c1ccc(OC(C)C)cc1)SCC(=O)N2 (configuration not stated) do in these assays?
12-hLO inh: -10%; PNC assembly inh: -7; ALDH1A1 inh: inconclusive; IMPase inh: 8; HPGD block: -10%; IMPase Li cell: -4%[38.3 µM]

Results for CC(=O)OCC(=O)C1CCC2C3CC=C4CC(O)CC[C@@]4(C)C3CC[C@]12C (some centres not stated) ?
12-hLO inh: -3%; ALDH1A1 inh: inconclusive; HPGD block: -12%; IMPase Li cell: 25%

What do the screens show for `Nc1cc(Cl)c2nonc2c1[N+](=O)[O-]`?
12-hLO inh: -1%; PNC assembly inh: inconclusive; ALDH1A1 inh: 20µM*; IMPase inh: -5; HPGD block: inconclusive; IMPase Li cell: 21%

Results for NCC(=O)c1ccccc1 ?
12-hLO inh: 1%; ALDH1A1 inh: inconclusive; HPGD block: -7%; IMPase Li cell: 1%

Results for C[C@@]12CC[C@H]3[C@@H](CCC4=C(O)C(=O)CC[C@]43C)[C@H]1CCC2=O ?
12-hLO inh: -7%; IMPase inh: 3

How did COc1ccc(N2C(=O)NC(=O)/C(=C\c3ccc([N+](=O)[O-])s3)C2=O)cc1 do in these assays?
ALDH1A1 inh: 40µM*; IMPase Li cell: 8%

What do the screens show for `COc1ccccc1[N+](=O)[O-]`?
12-hLO inh: -1%; ALDH1A1 inh: 25µM*; HPGD block: -6%; IMPase Li cell: 16%

What do the screens show for `C=CCn1c(O)c(N=Nc2c(C)n(C)n(-c3ccccc3)c2=O)c(=O)[nH]c1=S`?
12-hLO inh: -4%; PNC assembly inh: -7; ALDH1A1 inh: inconclusive; HPGD block: -23%; IMPase Li cell: 15%

Results for CCOC(=O)C1=C(NC(=S)NC(=O)c2ccccc2)c2ccccc2CC12CCCC2 ?
12-hLO inh: inconclusive; PNC assembly inh: 64; ALDH1A1 inh: 22µM*; HPGD block: -12%; IMPase Li cell: -3%

How did C[C@@H](Cc1ccc2c(c1)OC(C(=O)O)(C(=O)O)O2)NC[C@H](O)c1cccc(Cl)c1 do in these assays?
12-hLO inh: -7%; IMPase inh: -1

Results for Cn1ccc(NC(=O)CCl)n1 ?
ALDH1A1 inh: 20µM*; IMPase Li cell: 3%

Results for CN1C(CC(=O)c2ccccc2)CCCC1CC(O)c1ccccc1 (configuration not stated) ?
12-hLO inh: -1%; PNC assembly inh: -110*; ALDH1A1 inh: -2%; IMPase inh: 17; HPGD block: -10%; IMPase Li cell: 21%

How did CCOc1ccc2nc(N3CCC(C(=O)N4CCC5(CC4)OCCO5)CC3)sc2c1 do in these assays?
12-hLO inh: 3%; PNC assembly inh: -103*; ALDH1A1 inh: inconclusive; IMPase inh: 1; HPGD block: -17%; IMPase Li cell: 45%[38.3 µM]
